A selection: hits, their analogues and other compounds. The true share with any hit is near 7.9%.
MARV entry inh: qHTS for inhibitors of binding or entry into cells for Marburg Virus; Marburg virus pseudotyped entry inhibition, cell reporter; Potency, µM (doses to about 37.8 µM), for inactives: at the highest dose activity change, negative = inhibition, usual class: inhibitors; 300,000 compounds, 1.8% hits; calls by dose curve; tested in HEK293 cells; also: potency is read from the fitted curve at half-maximal effect
FMDV antiviral: High Throughput Screening for Foot and Mouth Disease Virus Antivirals | FMDV antiviral cell-based qHTS | Potency, µM (series often up to 57.9 µM), without a hit: at the top dose activity change, negative = inhibition, usual class: inhibitors | 410,000 compounds, 1.2% hits | AID 1159524, 2015; calls by dose curve; tested in HEK293T cells; also: read-out not given here; potency is read from the fitted curve at half-maximal effect; nearly all actives have a fitted effect of over 45% in size
HCV inhibitor: qHTS Assay for Inhibitors of Hepatitis C Virus (HCV); Huh7.5.1 HCVcc-Cre infection, luciferase reporter, 44 h; Potency, µM (titrated, usually from 41.8 µM), without a hit: top-dose activity change, negative = inhibition, usual class: inhibitors; 340,000 compounds, 3.4% hits; AID 651820, 2012; active = well fitted inhibition curve with a large enough effect; inconclusive = small, poorly fitted or top-dose-only effect, or another doubt; inactive = no such curve, though single readings can be large or run the other way; also: potency is read from the fitted curve at half-maximal effect
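Reporter virus HCVcc-Cre (~0.5 moi) infects cells exposed to compound; seeding density 1,000 cells/well with 4 h settling beforehand. Luminescence, 15 sec read, taken 44 h post-infection following a 15 min RT substrate incubation.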
HCMV antiviral: qHTS Assay for inhibitors of the human cytomegalovirus (HCMV) | HFF cells, HCMV-luciferase reporter, 72 h; active compounds read low | activity change, negative = inhibition, % at 57.5 µM | 410,000 compounds, 4.5% hits | AID 1259415, 2018; in the data active = activity change below about -60%; inconclusive = no clear call, values can overlap the other calls; inactive = above about -39%
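Luciferase read-out from HCMV-luciferase-infected HFFs (MOI 1 PFU/cell) 72 h post infection at 37C; compounds added after 16 h cell attachment; activity normalized between buffer-only basal and Salinomycin (10uM) inhibitor controls.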
Lassa entry inh: qHTS for Inhibitors of binding or entry into cells for Lassa Virus; Lassa virus pseudotype entry inhibition, cell reporter; Potency, µM (highest dose often 37.9 µM), without a hit: at the top dose activity change, negative = inhibition, hits mostly inhibitors; 300,000 compounds, 1.2% hits; calls by dose curve; tested in HEK293 cells; also: potency is read from the fitted curve at half-maximal effect; nearly all actives have a fitted effect of over 50% in size
* = called active by the depositor; ? = inconclusive; . = no result given; ! = a repeat was not active; [ ] = dose if it differs, or a comment. % is scaled to controls: 0 for no effect and ±100 for the full control effect.

SMILES	MARV entry inh	FMDV antiviral	HCV inhibitor	HCMV antiviral	Lassa entry inh
CC(=O)Nc1ccc(/C=C/c2ccc3cccc([N+](=O)[O-])c3n2)cc1	.	-14%	11µM*	-90*	.
O=C(Cc1ccc(-n2c(=O)c3sccc3n(CC(=O)Nc3ccccc3)c2=O)cc1)NCc1ccco1	17%[46.1 µM]	-12%	0%	-37	-20%[46.1 µM]
O=C(CSc1nnc(CNc2ccc(F)cc2)n1CC1CCCO1)N1CCOCC1 (stereo not given)	8%[46.1 µM]	11%	14%	-98*	-4%
COc1ccc(S(=O)(=O)c2c(C(=O)c3ccc(C)c(C)c3)cnc3ccc(F)cc23)cc1	?	?	.	-39	.
Cc1n[nH]c(=O)c2c(NC(=O)CSc3nc4ccccc4c(=O)n3CCCOC(C)C)oc(C)c12	?	-15%	-5%	-98*	-1%
O=c1cc(-c2ccc(O)cc2)oc2ccc(O)cc12	-17%[46.1 µM]	27%	32µM*	84	?
CC(C)Cn1c(N)c(C(=O)COC(=O)c2cc(F)cc(F)c2)c(=O)n(C)c1=O	.	-22%	-28%	-27	.
O=C(Cc1cccs1)N/N=C/c1ccccc1	-5%[46.1 µM]	19%	-4%	55	?
N#CCSc1nc2c(cc1C#N)CCCCCC2	-9%	-17%	?	-68*	?
CCOc1ccc(OCC(=O)NCCS(=O)(=O)N2CCN(c3cccc(Cl)c3)CC2)cc1	.	-13%	.	-14	-5%[46.1 µM]
Cc1ccc(Cl)cc1N1CCN(C(=O)C2CCN(c3nnc(-n4cccc4)s3)CC2)CC1	.	?	13µM*	?	.
CCc1c(C)nc2ncnn2c1NCCc1ccc(OC)cc1	?	11µM*	5.6µM*	-92*	?
O=C(Nc1cccc(Cl)c1)c1ccc2c(=O)n3c(nc2c1)CCCCC3	?	-38%	8.9µM*	-26	?
COc1ccc(-c2nc(CN3CCC(c4ccccc4)CC3)c(C)o2)cc1OC	?	-15%	?	-65*	-2%[46.1 µM]
COc1ccc(C2CC(c3ccccc3)=NN2C(=O)c2ccc(F)cc2)cc1 (stereo not given)	4%	3%	14%	-13	-12%
CN(c1ccc(C(=O)N2CCN(Cc3ccccc3)CC2)cc1)S(=O)(=O)c1ccccc1	-25%[46.1 µM]	-11%	?	?	?
CCOC(=O)C1CCN(C(=O)C2CCN(S(=O)(=O)c3c(C)noc3/C=C/c3ccc(C)cc3)CC2)CC1	.	-26%	.	4	?
CCc1ncn(CCc2ccccc2OC)c1C(C)C	.	-16%	.	-18	.
CCCCCCSc1cccc(-c2nc3ccccn3c2NCc2ccccc2)c1	.	25µM*	-22%	-65*!	.
COc1cccc(-c2c(-c3cc(OC)cc(OC)c3)n(C)c3ccc(-c4ccc5[nH]ccc5c4)cc23)c1	-6%	19%	?	-35	.
CN(C)CCN(C(=O)c1cccc2ccccc12)c1nc2cc3c(cc2s1)OCO3	?	-17%	10µM*	-112*	20%[46.1 µM]
Cc1ccc(S(=O)(=O)NCC2CCC(C(=O)NCc3ccc(F)cc3)CC2)cc1 (stereo not given)	.	-6%	.	0	?
CN(C)c1ccc(-c2n(C)c3ccccc3[n+]2C)cc1	?	.	8.9µM*	-97*	?
CCc1cccc(NC(=O)c2ccc3c(=O)n4c(nc3c2)CCCCC4)c1	.	-29%	13µM*	-17	.
Cc1ccc(Cn2ccsc2=NC(=O)COC(=O)c2ccc(NC(=O)CC#N)cc2)cc1	?	25µM*	?	-7	?
SMILES	MARV entry inh	FMDV antiviral	HCV inhibitor	HCMV antiviral	Lassa entry inh
CCc1ccc(/C=N/NC(=O)c2cc(-c3ccncc3)nc3ccccc23)s1	?	-16%	?	-66*	?
Cc1cc(C)c2cc(CN(CCCN(C)C)C(=S)NCc3ccccc3)c(=O)[nH]c2c1	?	8%	10µM*	-17	?
CCOc1ccccc1N(CC(=O)Nc1ccc(OC)c(Cl)c1)S(=O)(=O)c1ccccc1	.	-7%	.	-62*	?
CCCN1[C@@H]2c3cccc(=O)n3C[C@H]1[C@H](CO)[C@H]2C(=O)NC1Cc2ccccc2C1	.	.	.	-10	.
COC(=O)c1ccc(COc2ccc(-c3nnn(CC(N)=O)n3)cc2)cc1	-3%[46.1 µM]	23%	8%	-14	-16%[46.1 µM]
Cc1ccccc1NC(=O)CSc1nc2c(oc3ccccc32)c(=O)n1-c1ccccc1F	-5%[46.1 µM]	-3%	.	-10	.
COc1ccc(CC(=O)N2CCc3cc(OC)c(OC)cc3C2COc2ccc(OC)cc2)cc1 (stereo not given)	.	0%	.	19	?
CCOC(=O)C1CCN(C(=O)Cn2c(=O)c3cccn3c3cccnc32)CC1	.	-13%	11µM*	0	.
O=C(NC1CCc2ccccc21)c1cc(COc2ccc(F)cc2Cl)on1 (stereo not given)	.	30%	7%	-20	.
N#Cc1c(NC(=O)CSc2ncn[nH]2)sc2c1CCCCC2	0.46µM*	8.9µM*	?	-64*	-82%[14.3 µM]
CCC(C)(C)C(=O)Nc1cc([N+](=O)[O-])ccc1F	?	-20%	-3%	-18	5%
CC(C)CN(CCNC(=O)CCN1N=C(c2ccccc2)CCC1=O)CC(C)C	.	-6%	.	-24	?
CCN(Cc1ccccc1)S(=O)(=O)c1ccc2c(c1)CC(C)N2C(=O)C1CCC1 (stereo not given)	.	-20%	.	-35	2.8µM*
CCOc1ccc(CCNC(=O)CCCc2nnc3n(CC)c(=O)c4sccc4n23)cc1	.	0%	.	?	2%[46.1 µM]
COc1cccc(C(=O)Nc2ccc(S(=O)(=O)NCc3ccco3)cc2)c1	5%	45%	25µM*	41	8%
CCOc1ccc2nc3ccc4[nH]onc4c3c2c1	-7%	.	2.5µM*	?	-12%
CN(CCOc1ccc(Cl)cc1)C(=O)c1cccc(S(=O)(=O)N2CCN(c3ccc(F)cc3)CC2)c1	7.1µM*	?	2.8µM*	.	?
CCOc1ccc(-c2nc(CSCC(=O)NCc3ccc(C)cc3)c(C)o2)cc1	.	-5%	.	-69*	3%[46.1 µM]
CCCOc1ccc(CS[C@@H](CC(=O)O)C(=O)O)cc1	17%	.	.	.	.
COCCNC(=S)NN=C1CCCCC1	?	-2%	?	-5	?
COc1ccc(Cl)cc1NC(=O)CN(C)C1CCCCC1	?	-27%	?	-32	-17%
CC(C)c1ccc(C(C(=O)NC2CCCCC2)N(C(=O)c2csnn2)C2CC2)cc1 (stereo not given)	6.3µM*	6%	22%	-27	-1%[46.1 µM]
O=C(NCCc1cccs1)c1ccc(Cn2c(SCc3ccccc3)nc3cccnc32)cc1	.	-8%	.	16	-10%[46.1 µM]
Cc1ccc(/C=C/C(=O)NC(C)c2ccccc2)cc1 (stereo not given)	9%	10%	1%	-25	11µM*
O=C(NNc1ccc([N+](=O)[O-])cc1)c1ccco1	.	-7%	7%	-17	.
